High-throughput results (PubChem BioAssay)
Only some compounds are listed: those with a hit (about 2.7% of all), similar ones and a draw of the others.
SENP8 block-1 = human SENP8 protease inhibitors, primary screen, biochemical, fluorescence, Nedd8 protein substrate, uHTS. Sentrin-specific protease 8 (Homo sapiens), Q96LD8. recombinant SENP8. inhibition, % at 20 µM. actives 0.64% (n = 360,000); in the data active = inhibition mostly above about 40%, no sharp cut-off; inactive = mostly below about 27%
Target sequence (Q96LD8 whole entry, looked up): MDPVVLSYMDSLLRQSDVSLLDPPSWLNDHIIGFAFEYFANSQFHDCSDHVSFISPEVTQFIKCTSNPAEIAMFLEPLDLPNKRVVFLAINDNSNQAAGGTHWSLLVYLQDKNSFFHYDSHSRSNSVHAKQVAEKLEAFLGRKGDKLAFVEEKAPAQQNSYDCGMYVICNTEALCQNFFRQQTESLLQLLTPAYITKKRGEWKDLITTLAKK
SENP7 block = SENP7 protease inhibitors, primary screen, biochemical, luminescence, uHTS | Sentrin-specific protease 7 (Homo sapiens), Q9BQF6 | recombinant SENP7, Z-RLRGG-aminoluciferin luminescence, 40 min | inhibition, % at 5 µM | actives 1.5% (n = 330,000);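 active = inhibition above about 50% at the single test dose, limit read from the data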;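 note: plate controls were DMSO with enzyme for no effect and no enzyme buffer wells for full effect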
Target sequence (Q9BQF6 706-1050 limits assumed): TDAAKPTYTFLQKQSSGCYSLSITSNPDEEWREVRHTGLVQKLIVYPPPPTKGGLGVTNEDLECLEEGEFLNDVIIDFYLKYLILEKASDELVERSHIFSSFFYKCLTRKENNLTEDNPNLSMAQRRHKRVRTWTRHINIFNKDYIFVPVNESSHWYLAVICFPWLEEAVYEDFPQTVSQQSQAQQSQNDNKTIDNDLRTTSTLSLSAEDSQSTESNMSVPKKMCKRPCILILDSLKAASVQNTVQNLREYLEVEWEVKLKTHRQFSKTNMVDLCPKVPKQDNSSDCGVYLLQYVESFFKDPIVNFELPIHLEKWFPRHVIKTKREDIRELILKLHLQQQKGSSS
SENP8 block-2 = SENP8 protease inhibitors, primary screen, biochemical, luminescence | Sentrin-specific protease 8 (Homo sapiens), Q96LD8 | purified SENP8, Z-RLRGG-aminoluciferin cleavage | inhibition, % at 10 µM | actives 1.2% (n = 330,000) | AID 2540, 2010; in the data active = inhibition above about 50%
HSP90 inh = HSP90 inhibitors, primary screen, cell lysate, luminescence. Heat shock protein HSP 90 (rabbit reticulocyte lysate; luciferase refolding). Rabbit reticulocyte lysate, luciferase refolding luminescence, 3 h. inhibition, % at 5.6 µM. actives 0.91% (n = 290,000). AID 1789, 2009;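 active = inhibition above the screen-wide mean plus 3 SD, computed separately per campaign, cut at about 16% in these data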;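 note: 0% = DMSO wells and 100% = 60 µM geldanamycin wells; inhibitors lower the luminescence because luciferase stays unfolded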
SENP6 inh = SENP6 protease inhibitors, primary screen, biochemical, luminescence, uHTS | Recombinant SENP6 catalytic domain, aminoluciferin luminescence | AID 2599, 2010 | Sentrin-specific protease 6 (Homo sapiens), Q9GZR1 | actives 1.8% (n = 330,000) | inhibition, % at 10 µM;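 active = inhibition above about 50% at the single tested dose, limit read from the data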;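 note: plate controls were DMSO wells with enzyme for no effect and DMSO wells lacking enzyme for full effect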
SENP8 confirm = SENP8 protease inhibitors, retest, confirmation, biochemical, luminescence, single concentration | Recombinant SENP8, Z-RLRGG-aminoluciferin luminescence, 60 min | shares compounds with SENP7 block | actives 40% (n = 6,200) | inhibition, % at 12.5 µM | AID 488912, 2010;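 active = mean inhibition across replicates above about 50%, limit read from the data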
SENP6 confirm = SENP6 protease inhibitors, confirmation, biochemical, luminescence, single concentration. shares compounds with SENP7 block. recombinant SENP6, Z-RLRGG-aminoluciferin luminescence. inhibition, % at 12.5 µM. actives 58% (n = 6,200). AID 488915, 2010
SENP7 confirm = SENP7 protease inhibitors, retest, confirmation, biochemical, luminescence, single concentration; shares compounds with SENP7 block; recombinant SENP7, Z-RLRGG-aminoluciferin luminescence, 40 min; inhibition, % at 12.5 µM; actives 69% (n = 6,200); AID 488917, 2010
Casp3 select = caspase-3 protease inhibitors, confirmation, selectivity assay for SENP inhibitor project, biochemical, single concentration | shares compounds with SENP7 block | purified caspase-3, Z-DEVD-aminoluciferin luminescence, 60 min | inhibition, % at 12.5 µM | actives 60% (n = 6,200);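 active = mean inhibition above about 50%, limit read from the data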;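 note: plate controls were enzyme with DMSO for no effect and wells without caspase-3 for full effect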
Luc interf = luminescence interference (SENP counter-screen); shares compounds with SENP7 block; Pre-incubated SENP8/Z-RLRGG-aminoluciferin, luciferase luminescence interference; inhibition, % at 12.5 µM; actives 39% (n = 6,200); AID 488919;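 active = mean inhibition above about 50% when retested at one dose, limit read from the data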;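 note: plate controls were DMSO wells with completed reaction for no effect and substrate without enzyme for full effect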
* = called active by the depositor; nt = not tested or not shown.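 Rule for the calls, unless noted: active = mean inhibition above about 50% in the one-dose retest (limit read from the data); inactive = the rest.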

SMILES	SENP8 block-1	SENP7 block	SENP8 block-2	HSP90 inh	SENP6 inh	SENP8 confirm	SENP6 confirm	SENP7 confirm	Casp3 select	Luc interf
Cc1ccc(S(=O)(=O)N(C)C(C)CCc2ccco2)cc1 (configuration not stated)	0.2	0.6	0.0	nt	7.7	nt	nt	nt	nt	nt
FC(F)(F)c1ccc(NC(=S)NCc2ccccc2)cc1	-1.6	-4.3	-4.8	2.9	-13.9	nt	nt	nt	nt	nt
COc1ccc(C(=O)c2coc3ccc(O)cc23)cc1	17.9	87.2*	80.3*	9.8	85.3*	79.5*	80.3*	97.8*	78.0*	60.9*
O=C(c1ccccc1)c1cc(-c2ccccc2)on1	15.6	100.5*	97.2*	-1.5	99.4*	3.7	100.9*	103.8*	98.7*	94.5*
CC(C)Oc1cc(NC(=O)CS(=O)CC(=O)N(C)C)c(Cl)cc1Cl (configuration not stated)	12.2	-5.0	5.7	-0.7	-7.8	nt	nt	nt	nt	nt
COC(=O)c1cc(C(=O)N2CCN(C(=O)c3ccco3)CC2)cc([N+](=O)[O-])c1	-0.8	-3.5	-3.9	-0.2	-4.8	nt	nt	nt	nt	nt
Cc1ccccc1NC(=O)Nc1ccc2c(c1)CCC2	5.0	83.8*	24.7	0.0	70.3*	9.7	13.2	16.7	26.5	5.9
O=C(O)c1ccc(COc2ccccc2Cl)cc1	2.4	31.0	57.0*	-8.5	71.6*	8.1	66.2*	91.4*	85.1*	70.5*
COc1cccc(-c2nnc(-c3ccccc3[N+](=O)[O-])o2)c1	12.8	50.0*	24.5	-0.8	30.6	19.0	29.8	66.9*	47.8	30.8
OCCNC(=S)Nc1ccc2nsnc2c1	-11.7	31.8	60.6*	7.0	81.9*	10.8	23.0	18.3	8.8	3.8
NNC(=O)c1ccc(COc2cccc3ccccc23)cc1	10.4	-6.4	-22.0	0.9	-20.3	nt	nt	nt	nt	nt
COCc1cc(=O)[nH]c(Nc2nc3ccccc3o2)n1	-151.3	6.0	-8.6	2.8	-3.3	nt	nt	nt	nt	nt
Cc1cccnc1Nc1nc(-c2ccc(O)cc2O)cs1	10.6	27.2	56.4*	8.2	68.5*	81.3*	81.1*	92.5*	25.1	45.2
O=C(Nc1ccc(N2CCCCC2)cc1)c1ccc(F)cc1	12.1	83.2*	67.9*	-1.2	78.9*	10.8	13.9	19.6	47.4	10.3
CS(=O)(=O)Oc1ccc2c(c1)O/C(=C\c1cccc([N+](=O)[O-])c1)C2=O	-0.7	-10.1	-6.5	1.6	-2.5	nt	nt	nt	nt	nt
COc1ccc(Cc2cc(NCc3ccccc3)c3ncn(C(C)C)c3c2)cc1	12.3	3.5	5.1	nt	-2.5	nt	nt	nt	nt	nt
CCOC(=O)CCc1c(C)c2ccc(OC(C)C(=O)OCC)c(C)c2oc1=O (configuration not stated)	-233.0	6.3	0.0	-2.8	0.5	nt	nt	nt	nt	nt
CC(=O)Nc1cccc(-c2cn3ccccc3n2)c1	-288.1	-3.2	-10.7	0.8	-11.5	nt	nt	nt	nt	nt
COc1ccc(Cl)cc1S(=O)(=O)NCCCn1ccnc1	16.7	-0.5	-3.6	-1.6	53.1*	2.2	-3.0	-2.4	-2.7	-3.5
O=c1cc(CCl)[nH]c2nc3ccccc3n12	-353.8	-4.7	-11.9	1.2	-8.4	nt	nt	nt	nt	nt
CCOc1ccc(NC(=O)C2CC(=O)N(CCc3ccccc3)C2)cc1OC (configuration not stated)	20.3	3.7	-7.0	nt	-8.2	nt	nt	nt	nt	nt
C/C(=N/NC(=O)CCc1ccccc1)c1ccc2c(c1)OCO2	4.8	-6.6	-12.4	-2.2	-3.7	nt	nt	nt	nt	nt
Cc1ccc(OCc2nc(-c3ccccc3)no2)c(C)c1	13.8	44.6	24.6	-4.9	55.1*	32.8	35.5	55.7*	16.9	26.0
C=CCn1c2ccccc2c(=O)c2cc(C#Cc3ccccn3)ccc21	-498.3	43.3	55.6*	nt	72.1*	61.3*	66.5*	81.7*	40.5	31.7
CCn1ncc(/C=N/O)c1C	10.0	-0.2	3.3	-0.6	-13.9	nt	nt	nt	nt	nt
SMILES	SENP8 block-1	SENP7 block	SENP8 block-2	HSP90 inh	SENP6 inh	SENP8 confirm	SENP6 confirm	SENP7 confirm	Casp3 select	Luc interf
Fc1ccccc1CNc1ncnc2sccc12	-3.9	-0.3	-6.0	-2.3	87.1*	-5.7	-5.4	-11.5	0.3	3.6
COc1cccc(CN(C)C(=O)C2CC(=O)N(c3ccc4c(c3)OCCO4)C2)c1 (configuration not stated)	3.1	-0.6	-3.1	nt	-6.4	nt	nt	nt	nt	nt
N#Cc1c(N2CCCC2)nsc1-c1ccccc1	-24.1	20.1	41.8	10.5	60.3*	29.8	33.9	25.4	44.5	51.9*
COc1ccc(-c2cc3c(nn2)-c2ccccc2C3=O)cc1	42.7*	99.1*	96.1*	-0.5	97.1*	-4.4	24.2	20.2	40.8	9.5
COc1cccc(-c2nnc(NC(=O)c3cccc(F)c3)o2)c1	15.0	32.8	55.7*	nt	60.5*	3.5	4.0	3.8	14.7	1.9
CC(C)CC(=O)NS(=O)(=O)c1ccc(N)cc1	14.7	-3.9	0.8	3.3	-14.9	nt	nt	nt	nt	nt
Cc1cc(C)c2[nH]c(=O)c(CN(C(=O)C3CCCO3)C3CCCC3)cc2c1 (configuration not stated)	nt	nt	nt	1.5	nt	nt	nt	nt	nt	nt
C=CCc1cccc(/C=N/NC(=O)CNc2cccc3ccccc23)c1O	-215.7	31.4	33.7	5.3	71.6*	7.3	7.2	17.7	12.8	9.5
Cc1ccccc1-c1nnc(SCc2ccccc2F)o1	-10.1	31.0	11.6	-0.4	57.5*	18.2	45.0	72.7*	35.9	17.7
Cc1cc(Oc2ccc(-c3nnc(-c4ccccc4)o3)cc2[N+](=O)[O-])ccc1Cl	21.2	-2.2	-3.8	1.9	-4.4	nt	nt	nt	nt	nt
